# According to ChEMBL document CHEMBL4513154, “CO-ADD screening of Jain University (India) compounds”:
# Measured potencies and affinities stand elsewhere.
# Columns and labels:
# Klebsiella pneumoniae = settings: Concentration 32 ug.mL-1; ASSAY_TEST Inhibition of Bacterial Growth; detection method Absorption (OD600); MEDIA CAMHB; plate type 384well; NBS; CORNING #3640; time 18 hr
# Candida albicans = settings: 32 ug/mL
# Cryptococcus neoformans = settings: Concentration 32 ug.mL-1; ASSAY_TEST Inhibition of Fungal Growth; detection method Resazurin; Absorption (OD600-OD570); plate type 384well; NBS; CORNING #3640
structure (smiles),measurement,setting,value
Clc1ccc2c(c1)nc(-c1cscn1)n2Cc1ccc(Cl)nc1,Inhibition,Klebsiella pneumoniae,-1.17%
same,Inhibition,Candida albicans,2.99%
same,Inhibition,Cryptococcus neoformans,-29.64%
Clc1ccc(Cn2c(-c3cscn3)nc3ccccc32)cn1,Inhibition,Klebsiella pneumoniae,12.39%
same,Inhibition,Candida albicans,0.69%
same,Inhibition,Cryptococcus neoformans,-39.39%
Clc1ccc(Cn2c(-c3cscn3)nc3c(Cl)cccc32)cn1,Inhibition,Klebsiella pneumoniae,14.39%
same,Inhibition,Candida albicans,1.41%
same,Inhibition,Cryptococcus neoformans,-19.98%
